# Assay results reported in US20130022590, “Compositions Comprising Zinc Finger Domains and Uses Therefor” (published 2013).
# Target: T1, ZRANB2-F2 (Homo sapiens, UniProt O95218 O95218:65-95)
# T1 chain: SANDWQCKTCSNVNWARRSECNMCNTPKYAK
# Assay: FP; about 4-fold to 8-fold stated in p392
# Conditions: tags: GST fusion (FA); label: 5'-fluorescein; ssRNA
# Description: Fluorescence Anisotropy titrations e.g., as shown in FIGS. 1D-F, 8 and 35, were carried out using standard protocols. In brief, 5′-Fluorescein-labeled RNA oligonucleotides were quantified by A₂₆₀, correcting for fluorescein absorbance by using A₄₉₃. For single-site experiments, the sequence […] (SEQ ID NO: 28), or single base mutants thereof, was used. For double-site experiments, two AGGUAA sites were separated by different length sequences as indicated, and the total oligonucleotide lengths were kept constant by the symmetrical addition of adenines to each end. […] Protein was titrated into this starting solution and anisotropy values measured on a Cary Eclipse fluorescence spectrophotometer fitted with manual polarizer and long-pass filters set to 475 and 515 nm for excitation and emission, respectively. […] Association constants were determined by nonlinear least squares regression analysis using a 1:1 binding model.
# To determine whether changing arginine-82 (R82) would affect the binding preference of ZRANB2-F2 from GGU to GAU, the point mutation R82Q in ZNF 2 of ZRANB2 was made and the ability of both the wild type (W) protein and the R82Q mutant to bind to AGGUAA and AGAUAA was assessed by fluorescence anisotropy binding assays as described previously in Example 1.
row,Sequence,binding signal
1,AGAUAA,~4 fold lower than AGGUAA
